Compound activity from PubChem.
NPC1 prom act: activates the NPC1 promoter; Huh7 NPC1 promoter luciferase reporter, 24 h; Potency, µM (titrated, usually from 9.22 µM), most hits filed as activators; hit rate 2.4% among 320,000; also: nearly all actives have a fitted effect of over 60% in size
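Stable NPC1-promoter luciferase Huh7 line; cpd (DMSO) 24 h, 37 °C, 5% CO2; Amplite luciferase reagent 10 min RT; luminescence readout. qHTS format.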
ELG1 genotox: genotoxicity induction in ELG1-luciferase HEK293T cells | hit rate 1.3% among 330,000 | HEK293T ELG1-luciferase reporter, luminescence, 16 h | Potency, µM (highest dose often 46 µM), hits mostly activators; also: nearly all actives have a fitted effect of over 60% in size
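Luminescence read-out: rising ELG1-luciferase signal, reflecting elevated ELG1 protein under genetic stress, flags genotoxic compounds. Cells were treated for 16 hr at 37 °C before ONE-Glo detection.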
ELG1 DNA repair: ELG1-dependent DNA repair inhibition. HEK293T ELG1-luciferase reporter, luminescence, 16 h; DNA damage induced by 5-fluorouridine. Potency, µM (top dose mostly 46.1 µM), actives largely listed as inhibitors. hit rate 2.3% among 330,000. AID 504467; also: nearly all actives have a fitted effect of over 55% in size
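DMSO vehicle served as the neutral condition. Each well held 2,000 cells given 5-fluorouridine plus compound; after 16 hr at 37 °C/5% CO2, ONE-Glo was added and luciferase measured 30 min later.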
Rab9 prom act: activators of Rab9 promoter. Potency, µM (highest dose often 9.22 µM), most hits filed as activators. hit rate 2.8% among 320,000. Huh7 Rab9 promoter-luciferase reporter, luminescence, 24 h; also: nearly all actives have a fitted effect of over 60% in size
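Quantitative HTS format; Huh7 Rab9-luciferase reporter cells (1500/well) receive compound 2 h post-plating, incubate 24 h at 37 °C, then get luciferase reagent for 10 min before luminescence reading.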
FLuc modulator: firefly luciferase modulation, counter-screen for miR-21 project. purified FLuc, Km substrates, luminescence inhibition. Potency, µM (titrated, usually from 57.5 µM), actives largely listed as inhibitors. hit rate 6.9% among 360,000. AID 588342; also: nearly all actives have a fitted effect of over 55% in size
Target sequence (P08659 whole entry, looked up): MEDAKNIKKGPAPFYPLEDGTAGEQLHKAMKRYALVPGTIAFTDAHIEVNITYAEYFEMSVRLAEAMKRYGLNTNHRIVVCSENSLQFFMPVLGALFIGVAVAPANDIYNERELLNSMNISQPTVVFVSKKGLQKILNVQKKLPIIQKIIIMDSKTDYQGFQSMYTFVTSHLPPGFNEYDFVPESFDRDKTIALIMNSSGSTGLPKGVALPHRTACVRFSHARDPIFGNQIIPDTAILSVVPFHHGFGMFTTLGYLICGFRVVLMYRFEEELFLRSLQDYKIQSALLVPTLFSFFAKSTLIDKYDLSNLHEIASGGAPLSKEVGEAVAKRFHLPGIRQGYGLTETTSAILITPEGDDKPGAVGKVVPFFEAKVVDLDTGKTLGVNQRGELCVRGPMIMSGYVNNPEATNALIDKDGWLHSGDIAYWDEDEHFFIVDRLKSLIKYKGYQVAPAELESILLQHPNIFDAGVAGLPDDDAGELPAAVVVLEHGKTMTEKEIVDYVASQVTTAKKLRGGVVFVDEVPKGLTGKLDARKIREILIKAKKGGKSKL
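Biochemical qHTS of compounds, final roughly 60 µM downward over six points, against 10 nM purified firefly luciferase using Km concentrations of substrates (10 uM D-luciferin, 10 uM ATP) in Tris acetate pH 7.5 buffer; luminescence output.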
SMN2 splice enh: enhancers of SMN2 splice variant expression; HEK293 SMN2-luciferase splicing reporter, luminescence, 30-36 h; Potency, µM (top dose mostly 46.1 µM), actives largely listed as activators; hit rate 2.8% among 210,000; AID 1458; also: nearly all actives have a fitted effect of over 55% in size
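HEK293 cells carry an SMN2 minigene-luciferase reporter in which exon 7 inclusion puts luciferase in frame. Cells were seeded at 2000 cells/well, attached for 10-12 hours, then exposed to compounds for 30-36 hours at 37C before ONE-Glo luminescence.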
Hits are given with their value; n = inactive; u = inconclusive; x = not tested or not shown. Hits are enriched below; roughly 9.2% of the tested compounds scored in any of these assays. Calls follow the shape of the dose curve; as a rule, active = well fitted curve in the direction sought with a large enough effect; inconclusive = small, poorly fitted or top-dose-only effect, or another doubt; inactive = no such curve, though single readings can be large; an effect the other way counts as inactive or inconclusive.

SMILES | NPC1 prom act | ELG1 genotox | ELG1 DNA repair | Rab9 prom act | FLuc modulator | SMN2 splice enh
COCCNC(=O)Cn1cc(S(=O)(=O)Cc2ccccc2Cl)c2ccccc21 | x | x | x | x | n | x
N#CC1(NC(=O)CSc2nncn2-c2ccccc2F)CCCC1 | n | n | u | n | n | x
CC(=O)Nc1ccc(NC(=O)c2ccc(-n3c(C)ccc3C)cc2)cc1 | n | u | n | n | 21.3µM | x
Cc1ccc(S(=O)(=O)NC2CC(C)(C)NC(C)(C)C2)cc1C | n | n | n | n | n | x
CCc1ccc(OCC(=O)Nc2ccc3c(c2)OCCO3)cc1 | n | n | u | n | 19µM | x
Cc1ccc(N2C(=O)CC(N3CCN(C)CC3)C2=O)cc1 (stereo unspecified) | n | n | n | n | n | n
CC(C)c1ccc(NC(=O)CSc2ncccc2C(=O)Oc2cccc([N+](=O)[O-])c2)cc1 | 4µM | 16µM | u | 4.5µM | u | 10µM
COc1cc2c(cc1NC(=O)CCCCCN1C(=O)CCC1=O)oc1ccccc12 | n | n | 20.6µM | n | n | n
S=C(Nc1ccccc1)Nc1ccc(OCc2ccccc2)cc1 | n | n | n | n | n | n
COc1ccc(NC(=O)c2cccc(N3C(=O)C4C5C=CC(C6CC56)C4C3=O)c2)cc1 (stereo unspecified) | n | n | 23µM | n | n | x
CCOC(=O)C1CCCN(C(=O)c2csc(-c3ccc4c(c3)CCO4)n2)C1 (stereo unspecified) | n | n | u | n | n | x
Cc1nc(-c2ccc(Cl)cc2)sc1C1(C)CC(c2cccnc2)=NO1 (stereo unspecified) | u | u | u | u | 16.9µM | x
O=C(O)c1ccc(N/N=C/c2cccc(C(F)(F)F)c2)cc1 | 0.56µM | u | u | 0.63µM | 3.4µM | x
c1ccc(CNc2ccc3ccccc3n2)nc1 | 2.24µM | u | u | u | 4.78µM | u
Cn1c(=O)c2c(nc(NCc3ccco3)n2C/C=C/c2ccccc2)n(C)c1=O | n | n | 4.6µM | n | n | n
CN(C(=O)c1ccccc1)c1nc2ccccc2s1 | 0.28µM | u | u | 0.56µM | 0.85µM | 4.5µM
CC(C)c1ccc(OCc2nc(-c3ccccn3)no2)c(Br)c1 | 0.4µM | u | u | 0.45µM | 0.95µM | 6.3µM
CC(C)C(=O)Nc1ccc(C(=O)Nc2nnc(C(C)C)s2)cc1 | n | n | u | u | u | x
O=C1c2ccc3c4c(ccc(c24)C(=O)N1c1cccc(O)c1)CC3 | n | n | n | n | n | n
CCn1c(C)nc2cc(C(=O)NNC(=S)Nc3ccccc3)ccc21 | 0.45µM | 10µM | u | 0.79µM | 12µM | n
CCOC(=O)c1cccc(NC(=O)CSc2nc3ccccc3c(=O)n2CCOC)c1 | n | n | 20.6µM | n | n | n
CCCc1cc(=O)oc2c3c(cc(OCC(=O)NCCN4CCOCC4)c12)OC(C)(C)CC3 | n | n | n | n | n | x
CC(=O)c1sc(NC(=O)c2cnc(Cl)c(Cl)c2)nc1C | n | u | u | n | u | x
COc1cc(F)c(C2=CC(=O)C[C@H](c3ccc(Cl)cc3)C2)cc1F | n | n | u | n | n | x
Cc1cc(N2CCN(C(=O)c3ccco3)CC2)n2ncc(-c3ccccc3)c2n1 | u | n | u | 3.5µM | 12µM | n
SMILES | NPC1 prom act | ELG1 genotox | ELG1 DNA repair | Rab9 prom act | FLuc modulator | SMN2 splice enh
COc1ccc(C(=O)Nc2ccc3nc(C)sc3c2)cc1OC | n | n | u | u | u | x
Cc1nc2ccc(NC(=O)c3ccc([N+](=O)[O-])cc3[N+](=O)[O-])cc2s1 | n | n | 20.6µM | n | n | n
COc1cccc(NC(=O)C(=O)NCCCN2CCCC2=O)c1 | u | u | u | n | 19µM | x
Nc1c(C(=O)C2CC2)sc2nc3c(cc12)CCC3 | 2.51µM | u | u | u | 8.49µM | x
O=C(Nc1cc(C(=O)Nc2ccccc2C(=O)O)cc(C(=O)Nc2ccccc2C(=O)O)c1)c1ccccc1 | n | n | n | n | n | x
COc1ccccc1/C=C/C(=O)N1CCc2cc(OC)c(OC)cc2C1C (stereo unspecified) | n | n | n | n | n | x
